Assay outcomes from PubChem BioAssay.
Nrf2 activator – qHTS of Nrf2 Activators; AREc32 ARE-luciferase reporter (MCF7-derived line), luminescence, 24 h; Potency, µM (titrated, usually from 46.1 µM), inactives show at the highest dose activation, usual class: activators; 0.31% of 410,000 active; also: potency is read from the fitted curve at half-maximal effect; % of control where 0% means no effect; nearly all actives have a fitted effect of over 65% in size
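Quantitative high-throughput format: AREc32 reporter cells, 1000 per well, received compound by pin transfer and were incubated 24 hr at 37 deg C, 5% CO2, before Steady-Glo luminescence detection.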
IDH1 R132H inh – qHTS for Inhibitors of mutant isocitrate dehydrogenase 1 (IDH1): qHTS; 0.093% of 390,000 active; Potency, µM (top dose mostly 76.6 µM), for inactives: at the highest dose activity change, negative = inhibition, actives largely listed as inhibitors; IDH1-R132H enzyme, NADPH consumption, diaphorase/resazurin fluorescence; also: potency is read from the fitted curve at half-maximal effect; % is scaled to controls: 0 for no effect and ±100 for the full control effect; nearly all actives have a fitted effect of over 65% in size
Target sequence (O75874 whole entry R132H, stated change not applied): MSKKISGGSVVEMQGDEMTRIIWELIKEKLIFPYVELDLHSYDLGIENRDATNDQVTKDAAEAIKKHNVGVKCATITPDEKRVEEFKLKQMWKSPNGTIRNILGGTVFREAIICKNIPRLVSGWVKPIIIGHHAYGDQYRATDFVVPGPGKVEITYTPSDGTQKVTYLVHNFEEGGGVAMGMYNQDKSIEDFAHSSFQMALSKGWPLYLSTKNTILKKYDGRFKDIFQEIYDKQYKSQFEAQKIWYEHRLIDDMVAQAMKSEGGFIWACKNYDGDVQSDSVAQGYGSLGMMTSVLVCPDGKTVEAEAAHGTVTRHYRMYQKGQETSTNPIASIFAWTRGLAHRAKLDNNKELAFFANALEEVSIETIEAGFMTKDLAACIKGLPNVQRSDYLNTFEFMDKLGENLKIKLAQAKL
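IDH1-R132H (0.5 ug/mL) preincubated 30 min with compound, then NADPH (0.016 mM) and alpha-KG (2 mM) added; 80 min at RT, pH 7.5. Remaining NADPH coupled via diaphorase/resazurin to fluorescence (540/590 nm); concentration-response curves normalized to no-enzyme control.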
LDHA inh – qHTS assay for inhibitors of human lactate dehydrogenase | 0.15% of 480,000 active | purified LDHA, NADH/diaphorase-resazurin fluorescence; active compounds read low | activity change, % (values are at about 110 or 230 µM) | AID 1347041, 2019 | L-lactate dehydrogenase A chain (Homo sapiens), P00338; in the data active = activity change below about -30%; inconclusive = mostly about -25% to -30%;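 also: plate controls were DMSO wells for no effect and wells without enzyme for full effect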
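Remaining NADH was detected by diaphorase (0.133 mg/mL) converting 37 µM resazurin to fluorescent resorufin, read at 0 and 20 minutes. The preceding 5-minute room-temperature reaction used 2 nM LDHA, 0.2 mM sodium pyruvate and 0.06 mM NADH at pH 7.4.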
ALOX12 inh – Primary qHTS assay for inhibitors of human arachidonate 12S-lipoxygenase (ALOX12): Round 2; Polyunsaturated fatty acid lipoxygenase ALOX12 (Homo sapiens), P18054; purified 12hLO, xylenol orange hydroperoxide absorbance; Potency, µM (titrated, usually from 108 µM), for inactives: at the top dose activity change, negative = inhibition, usual class: inhibitors; 1.1% of 580,000 active; also: potency is read from the fitted curve at half-maximal effect; % is scaled to controls: 0 for no effect and ±100 for the full control effect
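Purified human 12hLO (150 nM final) in 25 mM Hepes, 0.01% Triton X-100, pH 7.0 was preincubated 15 min at room temperature with compound. Then 40 uM arachidonic acid was added, 30 min. Hydroperoxide was read by Fe-XO absorbance ratio 573/405 nm.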
A549 viability – Nrf2 qHTS screen for inhibitors: counterscreen for cytotoxicity; A549 ARE-Fluc cells, CellTiter-Fluor viability, 18-24 h; Potency, µM (doses to about 46 µM), for inactives: top-dose activity change, negative = cytotoxicity, usual class: inhibitors; 0.16% of 390,000 active; also: potency is read from the fitted curve at half-maximal effect; % is scaled to controls: 0 for no effect and ±100 for the full control effect
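A549 ARE-Fluc cells in 5% FBS OPTI-MEM, 5000 cells/well, rested 2 h then exposed to compounds in concentration-response for 18-24 h at 37 °C. Viability by CellTiter-Fluor fluorescence (Ex 405/Em 525) after 30 min; luciferase luminescence (BugLite, 15 min, RT) read afterwards.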
Nrf2 block – Nrf2 qHTS screen for inhibitors | A549 ARE-Fluc reporter, luciferase luminescence, 18-24 h | Potency, µM (series often up to 46 µM), for the others: top-dose activity change, negative = inhibition, hits mostly inhibitors | 2.1% of 360,000 active; also: potency is read from the fitted curve at half-maximal effect; % is scaled to controls: 0 for no effect and ±100 for the full control effect; nearly all actives have a fitted effect of over 60% in size
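A549 ARE_Fluc cells, 5000/well, 5% FBS OPTI-MEM; compounds in dose-response, 18-24 h at 37 °C/5% CO2; CellTiter-Fluor viability read (Ex 405/Em 525), then BugLite luciferase luminescence = Nrf2 activity.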
An asterisk follows results filed as active; ? = inconclusive; . = not tested or not shown; [ ] = remark or other dose. An excerpt weighted towards active compounds, which were near 2.7% of everything screened. Unless noted, calls follow the shape of the dose curve; as a rule, active = well fitted curve in the direction sought with a large enough effect; inconclusive = small, poorly fitted or top-dose-only effect, or another doubt; inactive = no such curve, though single readings can be large; an effect the other way counts as inactive or inconclusive.

SMILES | Nrf2 activator | IDH1 R132H inh | LDHA inh | ALOX12 inh | A549 viability | Nrf2 block
O=C1C2CC=C(Cl)CC2C(=O)N1CCc1ccccc1 (stereo not given) | 3% | 5% | -7 | 10µM* | 8% | 3%
COc1ccc(-c2cn3ccccc3n2)cc1OC | 11µM* | 5% | -3 | ? | 3% | ?
CC1CN(C(=O)Cc2nn(C)c(=O)c3ccccc23)CCO1 (stereo not given) | . | . | -8 | 0% | . | .
Cc1ccc(N=C2NC(=O)S/C2=C\c2ccco2)cc1 | ? | 10% | -10 | ? | -15% | -8%
Cc1ccc(-n2ncc3c2CCCC3NC(=O)c2ccoc2)cc1C (stereo not given) | 0% | 0% | -8 | -8% | -11% | ?
Clc1ccccc1N/N=C/c1ccc2c(c1)OCO2 | 5% | 5% | 0 | 35µM* | 1% | ?
CC(C)(C)n1nnnc1C(c1cccs1)N(Cc1ccccc1)Cc1ccco1 (stereo not given) | 9% | 0% | 3 | 36% | -9% | 21µM*
Cc1ccccc1CNC(=O)c1ccc(CSc2nc3cccnc3n2Cc2ccccc2)cc1 | 4% | 0% | 0 | 5% | -4% | -21%
CCOC(=O)c1ccc(Nc2nc3ccccc3nc2NS(=O)(=O)c2ccc(C)cc2C)cc1 | . | . | 2 | -6% | . | .
CCOc1cc(/C=C2\NC(=O)NC2=O)cc(I)c1OCc1ccc(C(=O)O)cc1 | . | . | 0 | ? | . | .
Cc1ccc(Nc2nc(-c3ccc(C)cc3)c(CC(=O)O)s2)cc1 | 10% | 1% | 12 | 40µM* | 8% | 1%
COc1ccc(/C=C/C(=O)NC(=S)NNC(=O)c2c(-c3ccccc3)noc2C)cc1 | 0% | 2% | -1 | ? | -11% | ?
CCC(CC)NC(=O)CCc1c(C)c2ccc(OC)cc2oc1=O | . | . | 4 | 6% | . | .
CCOC(=O)N1CCN(C(=O)COc2ccc(S(=O)(=O)NCc3ccccc3)cc2)CC1 | 0% | -3% | 0 | 0% | -18% | 18µM*
CN1/C(=C\C(=O)c2cncc(Br)c2)C(C)(C)c2ccccc21 | 1% | 16% | -8 | -28% | -11% | 23µM*
CCOc1ccc(C(=O)NCC(=O)OCC(=O)Nc2ccc(C)c(S(=O)(=O)N(C)C)c2)cc1 | -1% | 1% | -31* | -4% | 1% | -12%
C=CCOC(=O)c1cc(-c2ccc(/C=C3\C(=O)NC(=O)C(C#N)=C3C)o2)ccc1Cl | 0% | 2% | -6 | 7.1µM* | 1% | 23%
CC1=C(C(=O)OCC(Cl)(Cl)Cl)C(c2ccc3c(c2)OCO3)NC(=O)N1 (stereo not given) | . | . | 8 | ? | . | .
O=C(NNc1c2ccccc2nc2ccccc12)c1ccc(Cl)cc1 | -1% | 6% | 1 | -3% | -18% | ?
COc1ccccc1-c1nn(-c2ccccc2)cc1C(=O)N1CCc2ccccc2C1 | 5% | -1% | -1 | -17% | ? | 21µM*
CCn1cnc2c1c(=O)n(CC(=O)Nc1ccccc1N1CCCC1)c(=O)n2Cc1ccccc1 | . | . | 13 | ? | . | .
Cc1ccc(CN(C)C(=O)C2CCN(C(=O)Nc3ccccc3)CC2)o1 | 0% | -7% | -12 | 10% | 0% | -1%
O=C(Oc1c(Cl)cc(Cl)c2cccnc12)c1ccco1 | 11% | 8% | 11 | 7.1µM* | ? | 23µM*
O=C(NCc1cccc(F)c1)c1cccc(OC2CCN(C(=O)C3CC3)CC2)c1 | -1% | 0% | -12 | 0% | -3% | 23µM*
Cc1occc1C(=O)OCC(=O)c1sc2ccccc2c1C | . | . | 7 | 32µM* | . | .
